{
  "source": "PubChem BioAssay (NCI)",
  "note": "“And” between values parts separate entries of the source, which are not always exact repeats. Equal values may be shown once. The panel holds about 83,000 compounds, 20% with a hit somewhere; the sample as a whole holds those more often.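 The endpoint reported here, percent growth, reads 100 for growth as untreated, 0 for no net growth and -100 for all cells dead.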 The source made the active and inactive calls. How the source made its calls: active means growth percent below 10; inactive means the rest.",
  "data": [
    {"system": "MCF7 breast", "assay": "NCI-60 one-dose screen, 48 h (100 = growth as untreated, 0 = no growth, -100 = all killed)", "details": "10 µM unless noted", "values": [
      {"smiles": "COc1cc(-c2nc(SC)nc3c2CCc2ccccc2-3)cc(OC)c1OC", "growth": "19.3% [100 µM] (inactive) and 8.46% [100 µM] (active)"},
      {"smiles": "COc1ccc(C2c3cc4c(c(OC)c3CC3OCC(=O)C32)OCO4)cc1OC", "note": "(centres undefined)", "growth": "6.05% [100 µM] (active) and -81% [100 µM] (active)"},
      {"smiles": "O=C(Cc1nc2ccc(C(=O)c3ccccc3)cc2[nH]c1=O)C(=O)Nc1ccccc1[N+](=O)[O-]", "growth": "27.4% [100 µM] (inactive) and 4.17% [100 µM] (active)"},
      {"smiles": "CSc1nc(Br)nc2ncn(C3CC(Oc4ccc(C)cc4)C(COc4ccc(C)cc4)O3)c12", "note": "(centres undefined)", "growth": "64.8% [100 µM] (inactive) and -36.2% [100 µM] (active)"}
    ]}
  ]
}
